Reference: PubChem BioAssay AID602252 (Broad Institute, 2012)
Among all 300,000 compounds or so, about 2,700 (0.9%) were called active.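 Rule for the calls: active = mean inhibition of at least 30% with at least half of replicates also reaching 30%; inconclusive = no clear call, values can overlap the other calls; inactive = the rest.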 What follows is part of a selection rich in actives, with near analogues and random picks from the rest.

biological target: Golgi-associated PDZ and coiled-coil motif-containing protein (Homo sapiens) (UniProt Q9HD26); test: untagged CAL PDZ binding inhibitors, primary screen, biochemical, fluorescence polarization, HTS (AID 602252); conditions: purified CAL PDZ, TMR-peptide fluorescence polarization, 1 h; at 24.9 µM; stronger effect = higher value;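 note: 0% = DMSO neutral control and 100% = excess unlabeled competitor peptide PRC23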

SMILES	inhibition
COc1ccccc1-c1nnc2n1N=C(c1ccc(OC(F)F)c(OCC3CC3)c1)CS2	-1.27% (inactive)
CC12CCCCC1=CC(=O)CC2 (stereo not drawn)	28.3% (inactive)
O=C(NN=Cc1ccccc1O)NN=Cc1ccccc1O	-7.2% (inactive)
CSc1ncccc1C(=O)NCC(c1ccco1)N1CCCCC1 (stereo not drawn)	63.8% (active)
O=C(COC(=O)COc1cccc(F)c1)NCC1CCCCC1	-0.678% (inactive)
CCc1cccc(C)c1NC(=O)COC(=O)CC1CCCC1	31.1% (active)
COc1ccccc1NC(=O)CN(c1ccccc1OC)S(=O)(=O)c1ccccc1	0.854% (inactive)
CC1CCCCC1NCC(=O)Nc1ccccc1C(=O)Nc1ccccc1 (stereo not drawn)	-1.41% (inactive)
COc1cccc(NC(=O)N2CCC(NC(=O)C(Cc3cccc(C)c3)NC(C)=O)CC2)c1 (stereo not drawn)	-5.2% (inactive)
COc1cccc2oc(CCc3ccccc3)cc(=O)c12	-0.506% (inactive)
CC(C)(C)OC(=O)N1CCC(C(=O)Nc2cccc(C(=O)NCCc3ccccc3)c2)CC1	-2.65% (inactive)
COc1ccc(CN2C(CC(=O)Nc3cccnc3)c3ccc(C(F)(F)F)cc3S2(=O)=O)cc1 (stereo not drawn)	-6.01% (inactive)
OCCC1CN(Cc2ccc3nsnc3c2)CCN1C1CCCC1 (stereo not drawn)	2.19% (inactive)
O=[N+]([O-])c1cc(S(=O)(=O)NCCc2ccccn2)ccc1Cl	40.3% (active)
CCc1ccc(OC(C)C(=O)Nc2ccc(S(=O)(=O)Nc3cc(C)on3)cc2)cc1 (stereo not drawn)	-5.02% (inactive)
O=C(Nc1nnc(SCc2ccccc2Cl)s1)c1cccc([N+](=O)[O-])c1	-3.54% (inactive)
CCOc1ccc(C(=O)NCC(=O)N2CCCCCCC2)cc1OCC	2.87% (inactive)
Cc1ccc(NC(=O)C2CCC(C(C)(C)C)CC2)cc1S(=O)(=O)N1CCOCC1 (stereo not drawn)	-5.24% (inactive)
CSCCC(NS(=O)(=O)c1ccc(C)cc1)C(=O)N(C)CC(=O)Nc1ccccc1Br (stereo not drawn)	0.255% (inactive)
O=C(Nc1ccc(S(=O)(=O)N2CCOCC2)cc1)C1CCN(S(=O)(=O)c2ccc(Cl)cc2)CC1	-10.9% (inactive)

SMILES	inhibition
CCCCn1c(N)c(N(CCOC)C(=O)c2cccc(S(=O)(=O)N3CCCCC3)c2)c(=O)[nH]c1=O	-4.58% (inactive)
C=CCC[C@H](Cc1ccc(F)cc1)C(=O)OC[C@@H](Cc1c[nH]c2ccccc12)NC(=O)[C@H](CC=C)CC(=O)N[C@H](CO)Cc1ccccc1	-1.97% (inactive)
COc1ccc(CNc2nc(NCc3ccc(OC)cc3)c3ncn(C4CCCC4)c3n2)cc1	2.25% (inactive)
COc1ccc(C(=O)CSc2nnc(COc3ccccc3)n2Cc2ccco2)cc1	-1.09% (inactive)
COc1cccc(/C=C2\SC(=N)N(c3ccc(F)cc3)C2=O)c1	161% (active)
O=C(Nc1ccccc1)/C(=C\c1ccco1)NC(=O)c1ccco1	-6.57% (inactive)
CC(=O)c1ccc(OCC(O)CN2CCN(S(=O)(=O)c3cccc(Br)c3)CC2)cc1 (stereo not drawn)	35% (active)
O=C(NC1CCCCC1)N1CCc2[nH]c3ccccc3c2C1	73.4% (active)
CCCCN1CC(COCc2ccccc2)OCCS1(=O)=O (stereo not drawn)	-4.9% (inactive)
CC(=O)c1ccc(NC(=O)C(C)OC(=O)c2ccc(NS(=O)(=O)c3ccc4[nH]c(=O)[nH]c4c3)cc2)cc1 (stereo not drawn)	-8.65% (inactive)
c1ccc(-c2c[nH]c(-c3ccccc3)c2)cc1	-3.72% (inactive)
c1ccc(C(=NNc2nc3ccccc3s2)c2ccccn2)cc1	10.3% (inactive)
CC(C)(C)OC(=O)N(Cc1ccccc1)Cc1ccc(OCc2cccc(NC(=O)c3ccccc3)c2)cc1	-1.04% (inactive)
C/C(=N/Nc1nc(-c2ccccc2)c(CC(=O)O)s1)c1ccccc1	2.17% (inactive)
Cc1ccccc1NCC(=O)N/N=C\c1ccc([N+](=O)[O-])s1	-2.26% (inactive)
Cc1ccc(OCC(=O)Nc2ccc(-c3nc4ncccc4o3)cc2)cc1	46% (active)
COc1ccc(Cl)cc1NC(=O)C1CC(=O)N(c2ccc(F)cc2)C1 (stereo not drawn)	-7.15% (inactive)
COc1ccc(CCNC(=O)COc2cc(C)cc3oc(=O)c(C)c(C)c23)cc1OC	-1.33% (inactive)
CCCCN(CC(=O)Nc1cccc(S(=O)(=O)N2CCCC2)c1)Cc1nc2ccccc2c(=O)[nH]1	-3.98% (inactive)
O=C(COC(=O)c1ccco1)Nc1ccc(Cl)cn1	-5.62% (inactive)

SMILES	inhibition
CN(c1ccccc1)S(=O)(=O)c1cc(C(=O)N2CCN(c3ncccn3)CC2)ccc1Cl	-2.36% (inactive)
COc1cccc(CNC(=O)CCC2CCCN(C(=O)c3ccoc3C)C2)c1 (stereo not drawn)	56.3% (active)
O=C(O)CN1CCN(C(c2ccccc2)c2ccccc2)CC1	0.69% (inactive)
CCOC(=O)c1sc(NC(=O)c2cc(S(=O)(=O)N3CCOCC3)ccc2C)nc1C	-2.78% (inactive)
COc1cccc(NC(=O)C(=O)c2cn(CC(=O)N3CCOCC3)c3ccccc23)c1	-2.58% (inactive)
CN1c2ccc(C=O)c3c(C=O)ccc(c23)N(C)C1(C)C	67% (active)
Cc1[nH]n(-c2ccccc2)c(=O)c1N=Nc1ccccc1C(=O)N1CCCCC1	-3.5% (inactive)
O=C(CSC(=S)N1CCOCC1)c1ccccc1	0.137% (inactive)
COc1ccc2c(CC(=O)Nc3nnc(C4CC4)s3)coc2c1	-1.76% (inactive)
OC(COc1ccccc1)CN1CCN(c2cccc(Cl)c2)CC1 (stereo not drawn)	-5.9% (inactive)
Cc1ccc(S(=O)(=O)N2CCN(C(=O)Cn3c(=O)cnc4ccccc43)CC2)c(C)c1	-10.5% (inactive)
O=C(O)c1cccc(S(=O)(=O)Nc2ccc(O)cc2Sc2nc3ccccc3s2)c1	-1.01% (inactive)
OC(CNCCc1ccc(Cl)cc1Cl)COc1ccccc1 (stereo not drawn)	64.2% (active)
O=C(Nc1nnc(COc2ccccc2)s1)Nc1ccccc1F	1.97% (inactive)
Cc1ccc(S(=O)Cc2ccc(C(=O)N3CCN(C4CCCCC4)CC3)o2)cc1 (stereo not drawn)	-1.71% (inactive)
O=C(O)c1ccc(NN=CC2=C(N3CCOCC3)/C(=C/c3ccccc3)CC2)cc1	-3.09% (inactive)
O=C(c1cccnc1)N(Cc1ccccc1)C(=O)c1cccnc1	-4.97% (inactive)
CN(C)S(=O)(=O)c1cccc(NC(=O)COC(=O)/C=C/c2cccs2)c1	-0.792% (inactive)
